PubChem BioAssay AID602144 (Vanderbilt Specialized Chemistry Center, 2011)
The source made the active and inactive calls. Rule as the data show it: active = remaining activity below about 50%; inactive = the rest.

The molecules below were run against Phospholipase D1 (Homo sapiens) (UniProt Q13393) (assay: PLD1 inhibitors in cells, Calu-1 cells, single concentration (AID 602144;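 also: tested at 200 nM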)). Settings: cellular PLD1 activity, hits give low values.
Phospholipase D1 (Homo sapiens), sequence (Q13393 whole entry, looked up): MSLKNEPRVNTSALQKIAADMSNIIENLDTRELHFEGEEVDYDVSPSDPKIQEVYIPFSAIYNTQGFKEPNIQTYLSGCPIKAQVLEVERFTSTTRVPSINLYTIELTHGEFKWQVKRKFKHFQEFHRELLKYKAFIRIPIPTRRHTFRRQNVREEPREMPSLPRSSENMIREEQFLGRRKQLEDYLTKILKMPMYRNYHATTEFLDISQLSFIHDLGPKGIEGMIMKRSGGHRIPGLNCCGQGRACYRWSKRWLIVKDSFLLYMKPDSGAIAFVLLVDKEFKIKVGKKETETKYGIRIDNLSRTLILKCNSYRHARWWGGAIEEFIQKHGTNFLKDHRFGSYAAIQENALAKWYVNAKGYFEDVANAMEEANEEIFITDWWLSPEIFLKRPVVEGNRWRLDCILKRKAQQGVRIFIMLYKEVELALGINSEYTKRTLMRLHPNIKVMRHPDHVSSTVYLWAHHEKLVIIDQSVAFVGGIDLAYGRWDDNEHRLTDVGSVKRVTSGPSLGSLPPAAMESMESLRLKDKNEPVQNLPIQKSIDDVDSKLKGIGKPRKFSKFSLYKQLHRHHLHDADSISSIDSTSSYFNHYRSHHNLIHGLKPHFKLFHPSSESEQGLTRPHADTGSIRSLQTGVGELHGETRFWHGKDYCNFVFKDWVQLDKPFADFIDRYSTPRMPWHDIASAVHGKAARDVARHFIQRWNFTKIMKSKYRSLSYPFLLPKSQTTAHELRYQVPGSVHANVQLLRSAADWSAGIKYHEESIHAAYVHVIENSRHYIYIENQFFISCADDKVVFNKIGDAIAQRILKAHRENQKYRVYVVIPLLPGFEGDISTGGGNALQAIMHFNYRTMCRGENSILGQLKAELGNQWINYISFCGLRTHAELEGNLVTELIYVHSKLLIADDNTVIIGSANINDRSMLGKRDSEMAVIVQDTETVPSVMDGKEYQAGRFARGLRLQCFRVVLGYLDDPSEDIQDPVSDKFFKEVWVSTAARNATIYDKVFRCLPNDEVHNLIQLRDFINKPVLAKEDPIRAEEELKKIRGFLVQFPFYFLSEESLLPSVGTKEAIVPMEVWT
Phospholipase D1 (Homo sapiens), sequence (Q13393 whole entry, looked up): as above
With `O=c1[nH]c2ccccc2n1C1CCN(CCN2CCCC2)CC1` the remaining activity was 112% (inactive).
In the case of `COc1cccc(C(=O)NCCN2CCC(n3c(=O)[nH]c4ccccc43)CC2)n1`, the remaining activity is reported as 39.7% (active).
With `O=C(NCCN1CC=C(n2c(=O)[nH]c3ccccc32)CC1)C1CC1c1ccccc1` (stereo not drawn) the remaining activity was 0% (active).
`C[C@@H](CN1CCC(n2c(=O)[nH]c3cc(F)ccc32)CC1)NC(=O)c1ccc(F)c(F)c1` was tested, and the remaining activity was 19.7% (active).
`O=C(c1ccc2ccccc2c1)N1CCC2(CC1)C(=O)NCN2c1ccccc1` was tested, and the remaining activity was 113% (inactive).
With `O=C(CCN1CCC(n2c(=O)[nH]c3ccccc32)CC1)NCc1ccc(Cl)cc1` the remaining activity was 98.9% (inactive).
In the case of `O=C1c2ccccc2C(=O)N1CCCN1CCC(n2c(=O)[nH]c3cc(Cl)ccc32)CC1`, the remaining activity is reported as 67.5% (inactive).
With `CCOC(=O)CNC(=O)NCCN1CCC(n2c(=O)[nH]c3ccccc32)CC1` the remaining activity was 136% (inactive).
`C[C@@H](CN1CCC2(CC1)CN(S(C)(=O)=O)c1ccccc12)NC(=O)[C@H]1C[C@@H]1c1ccccc1` was tested, and the remaining activity was 148% (inactive).
With `C[C@@H](CN1CCC(n2nnc3cc(C(F)(F)F)ccc32)CC1)NC(=O)c1cnc2ccccc2c1` the remaining activity was 101% (inactive).
In the case of `Cn1c(C2CCN(CCN)CC2)nc2ccccc21` (tested in a mixture with another compound), the remaining activity is reported as 75% (inactive).
For `O=C(NCCN1CCC(n2c(=O)[nH]c3ccccc32)CC1)c1ccc(Cc2ccccc2)cc1`, the remaining activity was 91.5% (inactive).
In the case of `O=C(NCCN1CCC(n2nnc3ccccc32)CC1)c1ccc2ccccc2c1`, the remaining activity is reported as 19.1% (active).
